Consider 38 molecules from PubChem BioAssay (NCATS).

Inconclusive results are not listed. Entries that show only a call come without a potency. Activity calls are given as the source filed them. Calls come from the whole dose curve; as a rule, active = well fitted curve in the direction sought with a large enough effect in the repeat runs; inconclusive = weak or mixed curves; inactive = no such curve, though single readings can be large; an effect the other way counts as inactive or inconclusive.
Note: nearly all actives have a fitted effect of over 55% in size.
Potency is the fitted concentration of half-maximal effect.

Chain of Cytochrome P450 2D6 (Homo sapiens) (P10635 whole entry, looked up): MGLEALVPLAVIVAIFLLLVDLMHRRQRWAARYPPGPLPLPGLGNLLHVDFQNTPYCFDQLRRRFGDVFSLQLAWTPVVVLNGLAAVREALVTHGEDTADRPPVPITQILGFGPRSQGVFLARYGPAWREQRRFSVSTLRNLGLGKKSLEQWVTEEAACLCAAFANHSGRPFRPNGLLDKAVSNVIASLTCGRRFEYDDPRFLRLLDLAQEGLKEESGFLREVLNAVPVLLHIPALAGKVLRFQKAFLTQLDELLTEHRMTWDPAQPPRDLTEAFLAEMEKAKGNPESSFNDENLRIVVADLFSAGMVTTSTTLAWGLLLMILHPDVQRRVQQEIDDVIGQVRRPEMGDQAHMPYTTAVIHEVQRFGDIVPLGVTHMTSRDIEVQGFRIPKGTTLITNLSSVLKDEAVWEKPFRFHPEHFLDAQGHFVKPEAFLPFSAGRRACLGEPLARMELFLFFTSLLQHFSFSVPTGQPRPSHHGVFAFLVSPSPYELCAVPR
Chain of Cytochrome P450 2C9 (Homo sapiens) (P11712 whole entry, looked up): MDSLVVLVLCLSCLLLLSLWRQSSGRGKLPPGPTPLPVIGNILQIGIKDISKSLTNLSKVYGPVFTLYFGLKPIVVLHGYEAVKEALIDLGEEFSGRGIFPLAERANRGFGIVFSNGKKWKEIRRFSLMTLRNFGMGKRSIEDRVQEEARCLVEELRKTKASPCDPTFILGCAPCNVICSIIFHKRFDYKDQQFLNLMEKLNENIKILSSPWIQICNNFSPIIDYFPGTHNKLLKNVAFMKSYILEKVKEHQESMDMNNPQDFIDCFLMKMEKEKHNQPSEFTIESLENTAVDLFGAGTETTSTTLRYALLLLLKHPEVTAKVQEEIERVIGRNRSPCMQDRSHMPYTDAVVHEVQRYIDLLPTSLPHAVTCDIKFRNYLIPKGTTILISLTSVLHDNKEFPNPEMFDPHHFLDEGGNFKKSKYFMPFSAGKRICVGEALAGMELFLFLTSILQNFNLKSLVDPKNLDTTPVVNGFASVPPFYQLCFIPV

The target of the first experiment is Cytochrome P450 2D6 (Homo sapiens) (UniProt P10635). As to the kind of experiment: Cytochrome P450 family 2 subfamily D member 6 (CYP2D6) small molecule antagonists: luciferase biochemical (cell-free) qHTS assay (AID 1645840). To be noted: P450-Glo CYP2D6 enzyme, luciferin luminescence, 1 h; series mostly up to 57.4 µM. The essentials:
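P450-Glo luminescent screen: recombinant CYP2D6 enzyme–proluciferin substrate mix preincubated with compound 10 min at room temperature, then NADPH regeneration added for 1 h at room temperature. Detection reagent added for 20 min; luciferin light read as relative luminescence units.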
`S=C=Nc1ccc(N=C=S)cc1`: the Potency entry is “inactive”.

With `NC(=O)OCC(O)COc1ccc(Cl)cc1` (stereo unspecified), the Potency entry is “inactive”.

Regarding `Oc1cc(O)cc(O)c1`, the Potency result is “inactive”.

With `O=C(OC1C[C@@H]2CC3C[C@H](C1)N2CC3=O)c1c[nH]c2ccccc12` (stereo partly specified), the Potency was 6.74 µM (active).

Regarding `CN1c2c(nc(N)[nH]c2=O)NCC1CNc1ccc(C(=O)NC(CCC(=O)O)C(=O)O)cc1` (stereo unspecified), the Potency entry was “inactive”.

For the molecule `CO[C@H]1O[C@@H]2O[C@@]3(C)CC[C@H]4[C@H](C)CC[C@@H]([C@H]1C)[C@@]24OO3`, the Potency result is “inactive”.

For `CC1(O)CCC(C(C)(C)O)CC1` (stereo unspecified), the Potency entry was “inactive”.

`COC(=O)[C@@H](N)CS`: the Potency result was “inactive”.

Turning to `CC(CCc1ccc(O)cc1)NCC(O)c1ccc(O)cc1` (stereo unspecified), the Potency is 6.74 µM (active).

Turning to `CC[C@H]1OC(=O)C[C@@H](O)[C@H](C)[C@@H](O[C@@H]2O[C@H](C)[C@@H](O[C@H]3C[C@@](C)(O)[C@@H](O)[C@H](C)O3)[C@H](N(C)C)[C@H]2O)[C@@H](CC=O)C[C@@H](C)C(=O)/C=C/C(C)=C/[C@@H]1CO[C@@H]1O[C@H](C)[C@@H](O)[C@@H](OC)[C@H]1OC`, the Potency result is “inactive”.

`Nc1nc(=O)n([C@@H]2CS[C@H](CO)O2)cc1F`: the Potency result is “inactive”.

For the molecule `CCCCCCOC(=O)c1cccnc1`, the Potency is 10.7 µM (active).

Take `CO/N=C(\C(=O)N[C@@H]1C(=O)N2C(C(=O)O)=C(C[N+]3(C)CCCC3)CS[C@H]12)c1csc(N)n1`: the Potency entry is “inactive”.

Turning to `CCOc1ccc(S(=O)(=O)O)c2cccnc12`, the Potency entry was “inactive”.

Regarding `CCC(O)c1ccccc1` (stereo unspecified), the Potency result was “inactive”.

Take `CCOC(=O)C1=C(COCCN)NC(C)=C(C(=O)OC)C1c1ccccc1Cl` (stereo unspecified): the Potency is 16.9 µM (active).

Take `CC12CCC(C[N+](C)(CCC[N+](C)(C)C)C1)C2(C)C` (stereo unspecified): the Potency result was “inactive”.

As for `C/C=C/C=C/C(=O)O`, the Potency result is “inactive”.

With `CCCCCCCCCCCCCCCCCC[N+](C)(C)CCC[Si](OC)(OC)OC`, the Potency is 15.1 µM (active).

On to `FCOC(C(F)(F)F)C(F)(F)F`, for which the Potency entry was “inactive”.

`C[C@H](O)CN(C)C`: the Potency entry was “inactive”.

`Nc1nccs1`: the Potency entry is “inactive”.

As to `COC(=O)c1ccccc1O`, the Potency result was “inactive”.

On to `COC(=O)CCC[N+](C)(C)C`, for which the Potency result was “inactive”.

`CCN(CC)C(=O)c1cccnc1`: the Potency entry is “inactive”.

For the molecule `c1ccc2ccccc2c1`, the Potency result was “inactive”.

Turning to `CCCc1ccc(C(=O)O)cc1`, the Potency entry was “inactive”.

Regarding `CC(C)[C@@H]1CC[C@@H](C)C[C@H]1OC(=O)c1ccccc1O`, the Potency entry was “inactive”.

For `CCOC(C)OCC`, the Potency entry is “inactive”.

On to `Cc1cccc(C)c1NC(=O)C1CCCCN1C` (stereo unspecified), for which the Potency was 9.52 µM (active).

With `C[C@H](CCCC(C)(C)O)[C@H]1CC[C@H]2[C@@H]3CC=C4C[C@@H](O)CC[C@]4(C)[C@H]3CC[C@]12C`, the Potency entry is “inactive”.

For `N=C(N)n1cccn1`, the Potency result was “inactive”.

With `Cc1ncc(C[n+]2csc(CCO)c2C)c(N)n1`, the Potency result was “inactive”.

As for `O=C(CO)[C@@H](O)[C@H](O)[C@@H](O)C(=O)O`, the Potency entry was “inactive”.

Turning to `C=CCCCCCCCCC(=O)OC`, the Potency result is “inactive”.

Regarding `c1ccc(-n2cnnn2)cc1`, the Potency result is “inactive”.

As to `OCCOCCOCCO`, the Potency result is “inactive”.

In the case of `FC(F)OC(Cl)C(F)(F)F` (stereo unspecified), the Potency entry is “inactive”.

The target of a further experiment is Cytochrome P450 2C9 (Homo sapiens) (UniProt P11712). As to the kind of experiment: Cytochrome P450 family 2 subfamily C member 9 (CYP2C9) small molecule antagonists: luciferase biochemical (cell-free) qHTS assay (AID 1645842). The following applies: P450-Glo CYP2C9 enzyme assay, luciferin luminescence; series mostly up to 57.4 µM. A digest of the protocol:
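Luminescence, after 20 min with luciferin detection reagent, reflected CYP2C9 turnover during a 1 h NADPH-driven reaction at 37C. Enzyme-substrate mix contained 0.4% bovine serum albumin and was preincubated with compound 10 min at room temperature.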
For the molecule `S=C=Nc1ccc(N=C=S)cc1`, the Potency entry is “inactive”.

With `NC(=O)OCC(O)COc1ccc(Cl)cc1` (stereo unspecified), the Potency entry was “inactive”.

In the case of `Oc1cc(O)cc(O)c1`, the Potency result was “inactive”.

In the case of `O=C(OC1C[C@@H]2CC3C[C@H](C1)N2CC3=O)c1c[nH]c2ccccc12` (stereo partly specified), the Potency was 16.9 µM (active).

With `CN1c2c(nc(N)[nH]c2=O)NCC1CNc1ccc(C(=O)NC(CCC(=O)O)C(=O)O)cc1` (stereo unspecified), the Potency result was “inactive”.

Regarding `CO[C@H]1O[C@@H]2O[C@@]3(C)CC[C@H]4[C@H](C)CC[C@@H]([C@H]1C)[C@@]24OO3`, the Potency was 39.8 µM (active).

Regarding `CC1(O)CCC(C(C)(C)O)CC1` (stereo unspecified), the Potency entry is “inactive”.

With `COC(=O)[C@@H](N)CS`, the Potency was 9.52 µM (active).

With `CC(CCc1ccc(O)cc1)NCC(O)c1ccc(O)cc1` (stereo unspecified), the Potency entry is “inactive”.

`CC[C@H]1OC(=O)C[C@@H](O)[C@H](C)[C@@H](O[C@@H]2O[C@H](C)[C@@H](O[C@H]3C[C@@](C)(O)[C@@H](O)[C@H](C)O3)[C@H](N(C)C)[C@H]2O)[C@@H](CC=O)C[C@@H](C)C(=O)/C=C/C(C)=C/[C@@H]1CO[C@@H]1O[C@H](C)[C@@H](O)[C@@H](OC)[C@H]1OC`: the Potency entry is “inactive”.

For the molecule `Nc1nc(=O)n([C@@H]2CS[C@H](CO)O2)cc1F`, the Potency entry is “inactive”.

Regarding `CCCCCCOC(=O)c1cccnc1`, the Potency is 15.1 µM (active).

On to `CO/N=C(\C(=O)N[C@@H]1C(=O)N2C(C(=O)O)=C(C[N+]3(C)CCCC3)CS[C@H]12)c1csc(N)n1`, for which the Potency entry was “inactive”.

As for `CCOc1ccc(S(=O)(=O)O)c2cccnc12`, the Potency entry was “inactive”.

In the case of `CCC(O)c1ccccc1` (stereo unspecified), the Potency result is “inactive”.

As for `CCOC(=O)C1=C(COCCN)NC(C)=C(C(=O)OC)C1c1ccccc1Cl` (stereo unspecified), the Potency is 2.68 µM (active).

For the molecule `CC12CCC(C[N+](C)(CCC[N+](C)(C)C)C1)C2(C)C` (stereo unspecified), the Potency entry is “inactive”.

As to `C/C=C/C=C/C(=O)O`, the Potency entry was “inactive”.

As to `CCCCCCCCCCCCCCCCCC[N+](C)(C)CCC[Si](OC)(OC)OC`, the Potency entry is “inactive”.

Take `FCOC(C(F)(F)F)C(F)(F)F`: the Potency result was “inactive”.

For `C[C@H](O)CN(C)C`, the Potency result was “inactive”.

For the molecule `Nc1nccs1`, the Potency entry was “inactive”.

Regarding `COC(=O)c1ccccc1O`, the Potency entry was “inactive”.

Take `COC(=O)CCC[N+](C)(C)C`: the Potency result is “inactive”.

As to `CCN(CC)C(=O)c1cccnc1`, the Potency result is “inactive”.

On to `c1ccc2ccccc2c1`, for which the Potency result was “inactive”.

`CCCc1ccc(C(=O)O)cc1`: the Potency entry was “inactive”.

Regarding `CC(C)[C@@H]1CC[C@@H](C)C[C@H]1OC(=O)c1ccccc1O`, the Potency result is “inactive”.

On to `CCOC(C)OCC`, for which the Potency result is “inactive”.

With `Cc1cccc(C)c1NC(=O)C1CCCCN1C` (stereo unspecified), the Potency result was “inactive”.

Turning to `C[C@H](CCCC(C)(C)O)[C@H]1CC[C@H]2[C@@H]3CC=C4C[C@@H](O)CC[C@]4(C)[C@H]3CC[C@]12C`, the Potency result is “inactive”.

As for `N=C(N)n1cccn1`, the Potency entry was “inactive”.

As to `Cc1ncc(C[n+]2csc(CCO)c2C)c(N)n1`, the Potency result is “inactive”.

For `O=C(CO)[C@@H](O)[C@H](O)[C@@H](O)C(=O)O`, the Potency result is “inactive”.

For `C=CCCCCCCCCC(=O)OC`, the Potency entry is “inactive”.

In the case of `c1ccc(-n2cnnn2)cc1`, the Potency entry is “inactive”.

`OCCOCCOCCO`: the Potency entry was “inactive”.

As to `FC(F)OC(Cl)C(F)(F)F` (stereo unspecified), the Potency result was “inactive”.
